These results are taken from ChEMBL document CHEMBL3433997, “St. Jude Leishmania screening dataset” (2016).

Format in all cases: functional
Experiment [1] deals with Solute carrier family 2, facilitated glucose transporter member 1 (Homo sapiens) (UniProt P11166). The experiment in a line: ST_JUDE_LEISH: Cytotoxicity at 2uM final concentration against transgenic Leishmania Mexicana promastigotes LmGLUT1 that are glucose transport deficient and complemented with the human glucose transporter GLUT1. Activity is measured by DNA content using SYBR green in vitro.

The target in experiment [2] is Hexose transporter 1 (Plasmodium falciparum) (UniProt O97467). The experiment in a line: ST_JUDE_LEISH: Cytotoxicity at 2uM final concentration against transgenic Leishmania Mexicana promastigotes LmPfHT that are glucose transport deficient and complemented with the Plasmodium falciparum hexose transporter. Activity is measured by DNA content using SYBR green in vitro.

Experiment [3] deals with Glucose transporter (Leishmania mexicana) (UniProt O61059). The experiment can be described thus: ST_JUDE_LEISH: Cytotoxicity at 2uM final concentration against transgenic Leishmania Mexicana promastigotes LmGT2 that are glucose transport deficient and complemented with the L. Mexicana glucose transporter 2. Activity is measured by DNA content using SYBR green in vitro.

Sequence of Solute carrier family 2, facilitated glucose transporter member 1 (Homo sapiens) (P11166 whole entry): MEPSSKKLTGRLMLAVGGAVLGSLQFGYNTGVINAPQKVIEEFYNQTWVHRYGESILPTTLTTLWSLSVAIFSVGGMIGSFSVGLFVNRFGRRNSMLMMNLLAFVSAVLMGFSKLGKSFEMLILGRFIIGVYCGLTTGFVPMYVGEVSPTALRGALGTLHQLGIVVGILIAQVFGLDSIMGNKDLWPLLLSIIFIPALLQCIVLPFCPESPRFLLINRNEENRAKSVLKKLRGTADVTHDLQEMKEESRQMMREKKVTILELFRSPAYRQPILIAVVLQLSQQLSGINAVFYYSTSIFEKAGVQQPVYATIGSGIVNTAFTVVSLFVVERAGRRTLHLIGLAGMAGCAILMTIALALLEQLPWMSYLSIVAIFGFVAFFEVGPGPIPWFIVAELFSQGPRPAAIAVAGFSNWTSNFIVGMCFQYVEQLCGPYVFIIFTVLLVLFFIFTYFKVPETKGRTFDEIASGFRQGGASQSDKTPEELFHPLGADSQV

`Nc1nc(N)c2c(Sc3ccc(F)cc3)cccc2n1`: the inhibition in experiment [1] is 6.11%; in experiment [2] it was 6.64%; in experiment [3], 7.67%.

On to `COc1cccc(OC)c1C(=O)Nc1cccc(-c2nn3ccccc3c2-c2ccnc(Nc3cccc(F)c3)n2)c1`, for which the values for the inhibition in experiment [1], in experiment [2] and in experiment [3] were 6.78%, 9.03% and 4.91%, respectively.

In the case of `Cc1cc(=NN=Cc2cccc(F)c2)c2ccc(F)cc2[nH]1`, the inhibition came to 10.5% in experiment [1], 7.85% in experiment [2] and 7.27% in experiment [3].

Take `CC(C)(C)c1nn(-c2ccccc2)c2[nH]c(=O)c(CNC3CCCCC3)cc12`: the inhibition in experiment [1] was 1.69%; in experiment [2] it was 1.5%; in experiment [3], 2.72%.

Take `CCCN(C(=O)c1ccccc1C)c1nnc(-c2ccccc2C)s1`: the inhibition is -1.25% in experiment [1], 0.17% in experiment [2] and -3.1% in experiment [3].

As to `CCC(CO)NCC(O)Cn1c2ccc(Cl)cc2c2cc(Cl)ccc21` (stereo not drawn), the inhibition in experiment [1] amounted to 4.65%; in experiment [2] it was 5.96%; in experiment [3], 2.18%.

For `Cc1ccc(-c2cc(C(=O)Nc3ccc(S(=O)(=O)N4CC(C)OC(C)C4)cc3)[nH]n2)c(O)c1` (stereo not drawn), the inhibition came out at 3.32% in experiment [1], 2.68% in experiment [2] and 3.48% in experiment [3].

With `O=C(N[C@@H](Cc1ccccc1)C(=O)NCCN1CCCCC1)c1ccc(O)c(-c2cccc(C(F)(F)F)c2)c1`, the inhibition came to 2.63% in experiment [1], 1.38% in experiment [2] and 2.46% in experiment [3].

In the case of `O=C(Nc1ccc(N2CCCN(Cc3cccc(F)c3)CC2)cc1)c1cccs1`, the inhibition in experiment [1] is -0.38%; in experiment [2], -0.87%; in experiment [3], -3.03%.

For the molecule `N=C(N)NC(=O)Nc1cc(Cl)c(Br)c(Cl)c1`, the inhibition in experiment [1] amounted to 3%; in experiment [2] it was 6.09%; in experiment [3] it was 2.88%.

For `Cc1onc(-c2ccccc2)c1-c1nc(NCc2ccccc2Cl)no1`, the inhibition worked out at 2.36% in experiment [1], 2.64% in experiment [2] and 1.32% in experiment [3].

As for `Nc1nc(Nc2cccc(O)c2)nc2ccccc12`, the values for the inhibition in experiment [1], in experiment [2] and in experiment [3] were 6.67%, 9.29% and 1.22%, respectively.

Take `O=C(Cc1ccccc1)NC(CCN1CCC(NC(=O)c2ccc(Cl)cc2)CC1)c1ccc(Cl)c(Cl)c1` (stereo not drawn): the inhibition in experiment [1] was 2.22%; in experiment [2], 0.27%; in experiment [3] it was 1.02%.

As to `CNC(=O)c1cnc(Nc2ccc(N3CCN(C)CC3)c(C)c2)nc1NC`, the inhibition is -0.78% in experiment [1], -3.69% in experiment [2] and 3.79% in experiment [3].

Consider `CC[C@H](NC(=O)c1c(CN2CCC(N3CCCCC3)CC2)c(-c2ccccc2)nc2cc(O)ccc12)c1ccccc1`, for which the inhibition in experiment [1] was -0.16%; in experiment [2] it was -0.44%; in experiment [3], 1.08%.

Regarding `Cc1cc(C2CCN(CCCCNC(=O)c3ccc(-c4ccc(C#N)cc4)cc3)CC2)c(C)cc1O`, the inhibition was determined as 4.77% in experiment [1], 3.77% in experiment [2] and 4.8% in experiment [3].

By inhibition is commonly meant the change of the read-out against control, counted positive when it falls.
